Test results as given in article PMC11006913.

Columns and labels:
Test in all cases: PBM; 200 nM protein, PBS
Details in all cases: dsDNA, one strand shown
ALX1 [1] = molecular target: ALX1 (Homo sapiens, UniProt Q15699 118-204, L144V)
ALX1 [2] = molecular target: ALX1 (Homo sapiens, UniProt Q15699 118-204, L144R)
ALX1 [3] = molecular target: ALX1 (Homo sapiens, UniProt Q15699 118-204)
HOXD13 [4] = molecular target: HOXD13 (Homo sapiens, UniProt P35453 263-343, T313R)
HOXD13 [5] = molecular target: HOXD13 (Homo sapiens, UniProt P35453 263-343)
ALX3 [6] = molecular target: ALX3 (Homo sapiens, UniProt O95076 139-225)
ALX3 [7] = molecular target: ALX3 (Homo sapiens, UniProt O95076 139-225, L168Q)
HOXD13 [8] = molecular target: HOXD13 (Homo sapiens, UniProt P35453 263-343, T313A)
ALX3 [9] = molecular target: ALX3 (Homo sapiens, UniProt O95076 139-225, L168V)
ALX3 [10] = molecular target: ALX3 (Homo sapiens, UniProt O95076 139-225, N203S)
ALX3 (Homo sapiens, UniProt O95076 139-225, N203S), sequence (O95076 139-225 N203S): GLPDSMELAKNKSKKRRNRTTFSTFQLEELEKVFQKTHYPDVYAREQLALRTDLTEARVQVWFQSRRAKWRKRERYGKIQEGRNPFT

ALX1 (Homo sapiens, UniProt Q15699 118-204), sequence (Q15699 118-204): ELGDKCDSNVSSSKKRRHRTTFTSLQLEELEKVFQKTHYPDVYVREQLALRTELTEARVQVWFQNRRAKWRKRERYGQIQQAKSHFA
ALX1 (Homo sapiens, UniProt Q15699 118-204, L144R), sequence (Q15699 118-204 L144R): as the sequence (Q15699 118-204) above, with L27R counted along it
ALX1 (Homo sapiens, UniProt Q15699 118-204, L144V), sequence (Q15699 118-204 L144V): as the sequence (Q15699 118-204) above, with L27V counted along it
HOXD13 (Homo sapiens, UniProt P35453 263-343, T313A), sequence (P35453 263-343 T313A): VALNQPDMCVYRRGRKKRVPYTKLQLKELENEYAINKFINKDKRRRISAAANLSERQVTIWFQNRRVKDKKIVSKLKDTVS
ALX3 (Homo sapiens, UniProt O95076 139-225, L168V), sequence (O95076 139-225 L168V): as the sequence (O95076 139-225 N203S) above, with L30V, S65N counted along it
HOXD13 (Homo sapiens, UniProt P35453 263-343), sequence (P35453 263-343): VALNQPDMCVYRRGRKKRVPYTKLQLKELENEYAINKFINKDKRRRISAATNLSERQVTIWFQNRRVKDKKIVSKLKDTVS
ALX3 (Homo sapiens, UniProt O95076 139-225, L168Q), sequence (O95076 139-225 L168Q): as the sequence (O95076 139-225 N203S) above, with L30Q, S65N counted along it
ALX3 (Homo sapiens, UniProt O95076 139-225), sequence (O95076 139-225): as the sequence (O95076 139-225 N203S) above, with S65N counted along it
HOXD13 (Homo sapiens, UniProt P35453 263-343, T313R), sequence (P35453 263-343 T313R): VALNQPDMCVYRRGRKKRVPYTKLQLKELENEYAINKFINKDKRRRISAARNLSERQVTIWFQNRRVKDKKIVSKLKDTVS

## CGGGTGAG
ALX1 [1]
  binding signal: 6.48 upbm affinity estimate (log intensity, higher = more binding, comparable within an allelic series)
ALX1 [2]
  binding signal: 6.58 upbm affinity estimate (log intensity, higher = more binding, comparable within an allelic series)
ALX1 [3]
  binding signal: 6.62 upbm affinity estimate (log intensity, higher = more binding, comparable within an allelic series)

## ATTTGTAA
ALX1 [1]
  binding signal: 9.13 upbm affinity estimate (log intensity, higher = more binding, comparable within an allelic series)
ALX1 [2]
  binding signal: 8.97 upbm affinity estimate (log intensity, higher = more binding, comparable within an allelic series)
ALX1 [3]
  binding signal: 9.47 upbm affinity estimate (log intensity, higher = more binding, comparable within an allelic series)

## CGCCTTCC
ALX1 [1]
  binding signal: 6.24 upbm affinity estimate (log intensity, higher = more binding, comparable within an allelic series)
ALX1 [2]
  binding signal: 6.38 upbm affinity estimate (log intensity, higher = more binding, comparable within an allelic series)
ALX1 [3]
  binding signal: 6.08 upbm affinity estimate (log intensity, higher = more binding, comparable within an allelic series)

## ATATTGTC
ALX1 [1]
  binding signal: 8.09 upbm affinity estimate (log intensity, higher = more binding, comparable within an allelic series)
ALX1 [2]
  binding signal: 8.02 upbm affinity estimate (log intensity, higher = more binding, comparable within an allelic series)
ALX1 [3]
  binding signal: 8 upbm affinity estimate (log intensity, higher = more binding, comparable within an allelic series)

## GTTATACA
ALX1 [1]
  binding signal: 8.24 upbm affinity estimate (log intensity, higher = more binding, comparable within an allelic series)
ALX1 [2]
  binding signal: 8.23 upbm affinity estimate (log intensity, higher = more binding, comparable within an allelic series)
ALX1 [3]
  binding signal: 8.43 upbm affinity estimate (log intensity, higher = more binding, comparable within an allelic series)

## GCACCAGC
ALX1 [1]
  binding signal: 6.41 upbm affinity estimate (log intensity, higher = more binding, comparable within an allelic series)
ALX1 [2]
  binding signal: 6.46 upbm affinity estimate (log intensity, higher = more binding, comparable within an allelic series)
ALX1 [3]
  binding signal: 6.19 upbm affinity estimate (log intensity, higher = more binding, comparable within an allelic series)

## CAACGGAG
ALX1 [1]
  binding signal: 6.43 upbm affinity estimate (log intensity, higher = more binding, comparable within an allelic series)
ALX1 [2]
  binding signal: 6.49 upbm affinity estimate (log intensity, higher = more binding, comparable within an allelic series)
ALX1 [3]
  binding signal: 6.47 upbm affinity estimate (log intensity, higher = more binding, comparable within an allelic series)

## GGACCCAC
ALX1 [1]
  binding signal: 6.45 upbm affinity estimate (log intensity, higher = more binding, comparable within an allelic series)
ALX1 [2]
  binding signal: 6.3 upbm affinity estimate (log intensity, higher = more binding, comparable within an allelic series)
ALX1 [3]
  binding signal: 6.26 upbm affinity estimate (log intensity, higher = more binding, comparable within an allelic series)

## CACTATTA
ALX1 [1]
  binding signal: 9.26 upbm affinity estimate (log intensity, higher = more binding, comparable within an allelic series)
ALX1 [2]
  binding signal: 9.02 upbm affinity estimate (log intensity, higher = more binding, comparable within an allelic series)
ALX1 [3]
  binding signal: 9.61 upbm affinity estimate (log intensity, higher = more binding, comparable within an allelic series)

## AGCGCAGC
ALX1 [1]
  binding signal: 6.5 upbm affinity estimate (log intensity, higher = more binding, comparable within an allelic series)
ALX1 [2]
  binding signal: 6.49 upbm affinity estimate (log intensity, higher = more binding, comparable within an allelic series)
ALX1 [3]
  binding signal: 6.42 upbm affinity estimate (log intensity, higher = more binding, comparable within an allelic series)

## CACAGAGC
ALX1 [1]
  binding signal: 6.53 upbm affinity estimate (log intensity, higher = more binding, comparable within an allelic series)
ALX1 [2]
  binding signal: 6.53 upbm affinity estimate (log intensity, higher = more binding, comparable within an allelic series)
ALX1 [3]
  binding signal: 6.59 upbm affinity estimate (log intensity, higher = more binding, comparable within an allelic series)

## TAGGATAA
ALX1 [1]
  binding signal: 8.45 upbm affinity estimate (log intensity, higher = more binding, comparable within an allelic series)
ALX1 [2]
  binding signal: 8.36 upbm affinity estimate (log intensity, higher = more binding, comparable within an allelic series)
ALX1 [3]
  binding signal: 8.67 upbm affinity estimate (log intensity, higher = more binding, comparable within an allelic series)

## AAGGCGTG
ALX1 [1]
  binding signal: 6.54 upbm affinity estimate (log intensity, higher = more binding, comparable within an allelic series)
ALX1 [2]
  binding signal: 6.5 upbm affinity estimate (log intensity, higher = more binding, comparable within an allelic series)
ALX1 [3]
  binding signal: 6.55 upbm affinity estimate (log intensity, higher = more binding, comparable within an allelic series)

## CGACGGCG
ALX1 [1]
  binding signal: 6.62 upbm affinity estimate (log intensity, higher = more binding, comparable within an allelic series)
ALX1 [2]
  binding signal: 6.71 upbm affinity estimate (log intensity, higher = more binding, comparable within an allelic series)
ALX1 [3]
  binding signal: 6.56 upbm affinity estimate (log intensity, higher = more binding, comparable within an allelic series)

## CAAATTTG
ALX1 [1]
  binding signal: 9.35 upbm affinity estimate (log intensity, higher = more binding, comparable within an allelic series)
ALX1 [2]
  binding signal: 9 upbm affinity estimate (log intensity, higher = more binding, comparable within an allelic series)
ALX1 [3]
  binding signal: 9.69 upbm affinity estimate (log intensity, higher = more binding, comparable within an allelic series)

## CATTAAAG
ALX1 [1]
  binding signal: 9.86 upbm affinity estimate (log intensity, higher = more binding, comparable within an allelic series)
ALX1 [2]
  binding signal: 9.67 upbm affinity estimate (log intensity, higher = more binding, comparable within an allelic series)
ALX1 [3]
  binding signal: 10.1 upbm affinity estimate (log intensity, higher = more binding, comparable within an allelic series)

## ACGATTAC
ALX1 [1]
  binding signal: 8.4 upbm affinity estimate (log intensity, higher = more binding, comparable within an allelic series)
ALX1 [2]
  binding signal: 8.26 upbm affinity estimate (log intensity, higher = more binding, comparable within an allelic series)
ALX1 [3]
  binding signal: 8.62 upbm affinity estimate (log intensity, higher = more binding, comparable within an allelic series)

## CTCCTGGA
ALX1 [1]
  binding signal: 6.55 upbm affinity estimate (log intensity, higher = more binding, comparable within an allelic series)
ALX1 [2]
  binding signal: 6.53 upbm affinity estimate (log intensity, higher = more binding, comparable within an allelic series)
ALX1 [3]
  binding signal: 6.48 upbm affinity estimate (log intensity, higher = more binding, comparable within an allelic series)

## AGCAATAT
ALX1 [1]
  binding signal: 8.17 upbm affinity estimate (log intensity, higher = more binding, comparable within an allelic series)
ALX1 [2]
  binding signal: 8.11 upbm affinity estimate (log intensity, higher = more binding, comparable within an allelic series)
ALX1 [3]
  binding signal: 8.09 upbm affinity estimate (log intensity, higher = more binding, comparable within an allelic series)

## TCTGTTAA
ALX1 [1]
  binding signal: 8.7 upbm affinity estimate (log intensity, higher = more binding, comparable within an allelic series)
ALX1 [2]
  binding signal: 8.61 upbm affinity estimate (log intensity, higher = more binding, comparable within an allelic series)
ALX1 [3]
  binding signal: 9.01 upbm affinity estimate (log intensity, higher = more binding, comparable within an allelic series)

## AGATCATC
ALX1 [1]
  binding signal: 7.78 upbm affinity estimate (log intensity, higher = more binding, comparable within an allelic series)
ALX1 [2]
  binding signal: 7.76 upbm affinity estimate (log intensity, higher = more binding, comparable within an allelic series)
ALX1 [3]
  binding signal: 7.9 upbm affinity estimate (log intensity, higher = more binding, comparable within an allelic series)

## ATGTGTAA
ALX1 [1]
  binding signal: 8.64 upbm affinity estimate (log intensity, higher = more binding, comparable within an allelic series)
ALX1 [2]
  binding signal: 8.5 upbm affinity estimate (log intensity, higher = more binding, comparable within an allelic series)
ALX1 [3]
  binding signal: 8.88 upbm affinity estimate (log intensity, higher = more binding, comparable within an allelic series)

## AGTTACTG
ALX1 [1]
  binding signal: 8.01 upbm affinity estimate (log intensity, higher = more binding, comparable within an allelic series)
ALX1 [2]
  binding signal: 7.88 upbm affinity estimate (log intensity, higher = more binding, comparable within an allelic series)
ALX1 [3]
  binding signal: 8.32 upbm affinity estimate (log intensity, higher = more binding, comparable within an allelic series)

## CGTATAAG
ALX1 [1]
  binding signal: 8.14 upbm affinity estimate (log intensity, higher = more binding, comparable within an allelic series)
ALX1 [2]
  binding signal: 8.05 upbm affinity estimate (log intensity, higher = more binding, comparable within an allelic series)
ALX1 [3]
  binding signal: 8.12 upbm affinity estimate (log intensity, higher = more binding, comparable within an allelic series)

## ATTTAGTA
ALX1 [1]
  binding signal: 9.39 upbm affinity estimate (log intensity, higher = more binding, comparable within an allelic series)
ALX1 [2]
  binding signal: 9.22 upbm affinity estimate (log intensity, higher = more binding, comparable within an allelic series)
ALX1 [3]
  binding signal: 9.79 upbm affinity estimate (log intensity, higher = more binding, comparable within an allelic series)

## CGCCGAGA
ALX1 [1]
  binding signal: 6.15 upbm affinity estimate (log intensity, higher = more binding, comparable within an allelic series)
ALX1 [2]
  binding signal: 6.32 upbm affinity estimate (log intensity, higher = more binding, comparable within an allelic series)
ALX1 [3]
  binding signal: 6.31 upbm affinity estimate (log intensity, higher = more binding, comparable within an allelic series)

## GGCTAGGA
ALX1 [1]
  binding signal: 6.64 upbm affinity estimate (log intensity, higher = more binding, comparable within an allelic series)
ALX1 [2]
  binding signal: 6.63 upbm affinity estimate (log intensity, higher = more binding, comparable within an allelic series)
ALX1 [3]
  binding signal: 6.34 upbm affinity estimate (log intensity, higher = more binding, comparable within an allelic series)

## ACCCGCGT
ALX1 [1]
  binding signal: 6.47 upbm affinity estimate (log intensity, higher = more binding, comparable within an allelic series)
ALX1 [2]
  binding signal: 6.51 upbm affinity estimate (log intensity, higher = more binding, comparable within an allelic series)
ALX1 [3]
  binding signal: 6.45 upbm affinity estimate (log intensity, higher = more binding, comparable within an allelic series)

## CCGACTGC
ALX1 [1]
  binding signal: 6.5 upbm affinity estimate (log intensity, higher = more binding, comparable within an allelic series)
ALX1 [2]
  binding signal: 6.49 upbm affinity estimate (log intensity, higher = more binding, comparable within an allelic series)
ALX1 [3]
  binding signal: 6.52 upbm affinity estimate (log intensity, higher = more binding, comparable within an allelic series)

## GAGGAGCC
ALX1 [1]
  binding signal: 6.5 upbm affinity estimate (log intensity, higher = more binding, comparable within an allelic series)
ALX1 [2]
  binding signal: 6.54 upbm affinity estimate (log intensity, higher = more binding, comparable within an allelic series)
ALX1 [3]
  binding signal: 6.27 upbm affinity estimate (log intensity, higher = more binding, comparable within an allelic series)

## CCTCAATC
ALX1 [1]
  binding signal: 7.8 upbm affinity estimate (log intensity, higher = more binding, comparable within an allelic series)
ALX1 [2]
  binding signal: 7.78 upbm affinity estimate (log intensity, higher = more binding, comparable within an allelic series)
ALX1 [3]
  binding signal: 7.96 upbm affinity estimate (log intensity, higher = more binding, comparable within an allelic series)

## GTCCAGAC
ALX1 [1]
  binding signal: 6.53 upbm affinity estimate (log intensity, higher = more binding, comparable within an allelic series)
ALX1 [2]
  binding signal: 6.49 upbm affinity estimate (log intensity, higher = more binding, comparable within an allelic series)
ALX1 [3]
  binding signal: 6.42 upbm affinity estimate (log intensity, higher = more binding, comparable within an allelic series)

## CCTTGGCG
ALX1 [1]
  binding signal: 6.13 upbm affinity estimate (log intensity, higher = more binding, comparable within an allelic series)
ALX1 [2]
  binding signal: 6.15 upbm affinity estimate (log intensity, higher = more binding, comparable within an allelic series)
ALX1 [3]
  binding signal: 6.14 upbm affinity estimate (log intensity, higher = more binding, comparable within an allelic series)

## GACTCGAC
ALX1 [1]
  binding signal: 6.55 upbm affinity estimate (log intensity, higher = more binding, comparable within an allelic series)
ALX1 [2]
  binding signal: 6.63 upbm affinity estimate (log intensity, higher = more binding, comparable within an allelic series)
ALX1 [3]
  binding signal: 6.64 upbm affinity estimate (log intensity, higher = more binding, comparable within an allelic series)

## GCTTCGAC
HOXD13 [4]
  binding signal: 9.46 upbm affinity estimate (log intensity, higher = more binding, comparable within an allelic series)
HOXD13 [5]
  binding signal: 9.32 upbm affinity estimate (log intensity, higher = more binding, comparable within an allelic series)
ALX3 [6]
  binding signal: 7.65 upbm affinity estimate (log intensity, higher = more binding, comparable within an allelic series)
ALX3 [7]
  binding signal: 7.79 upbm affinity estimate (log intensity, higher = more binding, comparable within an allelic series)
HOXD13 [8]
  binding signal: 9.54 upbm affinity estimate (log intensity, higher = more binding, comparable within an allelic series)
ALX3 [9]
  binding signal: 7.79 upbm affinity estimate (log intensity, higher = more binding, comparable within an allelic series)
ALX3 [10]
  binding signal: 7.83 upbm affinity estimate (log intensity, higher = more binding, comparable within an allelic series)
